# Screening results (PubChem BioAssay)
# A selection follows.
# aSyn 5UTR act = Activators via SNCA 5'UTR binding, MLPCN; alpha-synuclein 5'UTR reporter, activators screen; activity score, % (tested at 7.5 µM), hits read low; 7.1% of 300,000 active; AID 1814; in the data active = activity score below about -60%
# An asterisk follows results filed as active.
SMILES,aSyn 5UTR act
Cc1ccc2nc(-c3ccc(NC(=O)CSc4nc(N)cc(=O)[nH]4)cc3)sc2c1,-177*
O=C(OCc1ccc(Cl)c(Cl)c1)c1ccc[nH]1,-82*
CCOC(=O)c1sc(NC(=S)NC(=O)c2ccccc2)nc1C,-216*
N#C/C(C(=O)N1CCCCC1)=C1\Nc2ccccc2S1,-104*
Cc1cccc2nc(CSc3nc4ccccc4o3)cn12,-89*
CC1CC(C)CN(c2ncnc3c2cnn3-c2ccc(Cl)cc2)C1 (stereo unspecified),-99*
Cc1ccc(C(=O)NC2=NCCS2)cc1Cl,-110*
O=C(/C=C/c1ccco1)Nc1ccc(C(=O)N2CCOCC2)cc1,-75*
Cc1cc(/C=C(\C#N)C(=O)Nc2ccccc2)c(C)n1-c1cccnc1,-143*
O=C(NCc1ccc2c(c1)OCO2)Nc1cccc(Cl)c1,-127*
Cc1ccccc1CNC(=O)Cc1ccccc1[N+](=O)[O-],-96*
CCOc1ccccc1C1CC(=O)Nc2cc3c(cc21)OCCO3 (stereo unspecified),92
O=C(Nc1nc(-c2ccccc2)cs1)Nc1ccc(F)cc1F,-63*
O=C(O)c1ccc(N/N=C/c2ccc(-c3ccccc3Cl)o2)cc1,-65*
CCn1c(SCC(=O)Nc2ccc(C(C)=O)cc2)nc2ccccc21,-70*
O=C1OC(c2ccccc2)=N/C1=C\N1CCCCC1,-152*
COc1cccc(Nc2ncnc3sccc23)c1,-118*
O=C(CSc1ncnc2c(-c3ccc(Cl)cc3)nsc12)c1ccccc1,-98*
Cc1cc(C)cc(NC(=S)Nc2ccccn2)c1,-105*
CCN(CC(=O)Nc1ccc2c(c1)OCCO2)C(=O)/C=C/c1cccc(OC)c1OC,-93*
O=C(/C=C/c1ccc(-c2ccccc2)o1)c1ccccc1,-66*
CCC1CSC(Nc2ccc(C(=O)/C=C/c3ccc(Oc4ccccc4)cc3)cc2)=N1 (stereo unspecified),-88*
COC(=O)Cc1[nH]n(-c2ccccc2)c(=O)c1C(C)=Nc1ccccc1,-71*
C=CCNc1ncnc2c1[nH]c1ccc(Cl)cc12,-197*
COc1ccc(C(=O)/C=C/C(=O)N(CC(=O)NC2CCCCC2)Cc2ccccc2)c(O)c1,67
SMILES,aSyn 5UTR act
CSc1ccc(C(=O)N2CCc3ccc(NC(=O)c4ccccn4)cc3C2)cc1,-73*
CC(Nc1ccc2c(c1)OCCO2)C(=O)N1CCc2ccccc21 (stereo unspecified),-65*
COc1ccc(Cl)cc1C(=O)Nc1ccc2c(c1)OCCO2,-104*
CCC(=O)N/C(N)=N/c1nc(C)c2cc(OC)ccc2n1,-107*
Cc1ccn2c(C(=O)CSc3ccccc3)c(C)nc2c1,-65*
COc1ccc2nc(NNC(=O)c3cc(=O)c4ccccc4o3)sc2c1,-88*
COc1ccccc1C(=O)NNC(=O)c1cccc(C)c1,-139*
COc1ccc(NC(=S)Nc2ncccc2C)c(OC)c1,-93*
O=C(Nc1ccc(OC(F)(F)F)cc1)c1ccc2nc[nH]c2c1,-64*
O=C(NCC1CCCO1)c1ccc(COc2ccccc2)cc1 (stereo unspecified),-78*
CC(C)N=C1NN=C(c2cccs2)CS1,-100*
COc1ccc(Nc2oc(COc3ccc(C)cc3)nc2C#N)cc1,68
Cc1ccsc1C1Nc2ccccc2-c2nc3ccccc3n21 (stereo unspecified),-169*
CS/C(N)=N/N=C/c1cc(C)ccc1O,-94*
O=C(Nc1ccc(-c2nc3ccccc3[nH]2)cc1)c1ccc2c(c1)OCO2,-102*
COC(=O)c1c(C)[nH]c(O)c1C=Nc1ccc(C(C)C)cc1,-71*
O=C(Nc1ccccc1F)c1cc(Cl)sc1Cl,-62*
O=C(O)c1ccc(N/N=C/c2ccc(OC(=O)c3cccc(Cl)c3)cc2)cc1,76
COc1ccc(NC(=S)Nc2ncccc2C)cc1OC,-107*
Cc1ccc(C(=O)COC(=O)c2cccs2)cc1,-114*
N/C(=N\OC(=O)Cc1cccc2ccccc12)c1ccccn1,-156*
Cn1c(-c2nnn(-c3ccc(F)cc3)n2)cc2ccccc21,-156*
Cc1ccc2cc3cc(C(=O)N4CC(C)CC(C)C4)oc3nc2c1 (stereo unspecified),-120*
COc1cc(/C=C/c2nc3ccccc3c(=O)[nH]2)ccc1OC(F)F,-195*
Cc1ccc(NC(=O)CN2CCCCCC2)c(Br)c1,-204*
SMILES,aSyn 5UTR act
Cc1ccc(C(=O)c2cc([N+](=O)[O-])ccc2N2CCOCC2)c(C)c1,98
COc1c(C(=O)Nc2nnc(C3CC3)s2)csc1Cl,-97*
CCOC(=O)c1ccc(NC(=S)N2CCC(O)CC2)cc1,-81*
COc1ccc(Cc2nnc(NC(=O)c3ccco3)s2)cc1,-62*
CCCn1cnc2c(cnn2-c2ccc(F)cc2)c1=O,-115*
Cc1sc(NC(=S)NC(=O)c2ccco2)c(C(N)=O)c1C,-92*
Cc1ccc(C(=O)COC(=O)c2ccc(O)cc2)cc1,-182*
Oc1ccc(-c2cn3ccccc3n2)cc1O,-124*
Cc1cccc(-c2nc(C#N)c(NC3CCCCC3)o2)c1,-171*
O=C1c2ccccc2NC(c2ccccn2)N1c1ccc(Cl)cc1 (stereo unspecified),-138*
O=C(N/N=C/c1ccsc1)c1ccc2ccccc2n1,-97*
CC(=O)c1c(C)nc(-c2ccccc2)nc1N,-72*
CCc1ccc(N(C(=O)c2csnn2)C(C(=O)NC(C)(C)C)c2ccccn2)cc1 (stereo unspecified),-102*
Cn1c(-c2ccccc2)cnc1SCc1nc2ccccc2c(=O)[nH]1,-62*
O=C(NCc1ccco1)c1ccc2ccccc2c1,-64*
O=C(Nc1nnc(-c2ccccc2)o1)C1CCCCC1,-63*
Cc1cc(N/N=C/c2ccc(O)cc2O)nc(-n2nc(C)cc2C)n1,72
CCCc1ccc2oc(C(=O)NCCc3cnn(C)c3)c(C)c2c1,-182*
COc1cccc(C(=O)N/N=C(/c2ccccc2)c2ccccn2)c1,73
CCOC(=O)c1ccc(Nc2nc(-c3cccnc3)nc3ccccc23)cc1,-103*
CCOCc1nnc(NC(=O)c2cccc(OC)c2)s1,-96*
Clc1ccc(-n2ncc3c(NCc4cccs4)ncnc32)cc1,-249*
CCc1ccc(-c2cn3c(n2)SCC3)cc1,-99*
CSc1nc(N)c(C(=O)Nc2ccc([N+](=O)[O-])cc2)s1,-66*
S=c1sc2c(Cl)ncnc2n1-c1ccccc1,93
SMILES,aSyn 5UTR act
Cc1nnsc1SCCNC(=O)Nc1ccc(Cl)cc1,-98*
Cc1ccc2c(COC(=O)C34CC5CC(CC(C5)C3)C4)cc(=O)oc2c1,-152*
COc1ccccc1NCC(=O)N/N=C(\C)c1cccs1,-92*
CCCCCc1nc2c(=O)[nH]c3ccccc3c2o1,-78*
COCc1cc(C)nc(Nc2ccc(C)c(C)c2)c1C#N,-71*
CS(=O)(=O)N1CCN(c2ccc(NC(=O)c3cc4ccccc4o3)cc2)CC1,-116*
Cc1ccc2nc(-c3ccc4c(c3)OCCO4)cn2c1,110
c1cc2c(cc1Nc1nc(-c3ccc4c(c3)OCO4)cs1)OCCO2,-89*
O=C(NCC1CCCN(C(=O)c2cscn2)C1)c1ccccc1Cl (stereo unspecified),-78*
CCOC(=O)c1c(C)oc2c1c(C(c1cccnc1)N1CCOCC1)c(O)c1ccccc12 (stereo unspecified),-245*
O=C1c2cccc3c(O)ccc(c23)C(=O)N1c1ccc(Cl)cc1,-141*
